ANO1 activ: TMEM16A chloride channel activators or potentiators, primary screen, cell-based, HTS; B-score at 10 µM; HEK293 TMEM16A/YFP-H148Q/I152L, iodide quench fluorescence; stronger effect = lower value; AID 623877, 2012; Anoctamin-1 (Mus musculus), Q8BHY3; 0.3% of 340,000 active;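 active = fluorescence-ratio B-score plate-corrected deviation score at least 3 library SD below zero, with starting fluorescence score within 5 deviations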;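 also: channel opened by trigger with iodide after compound preincubation; score built on the fluorescence ratio of max minus min over baseline; more negative score means more quench and so TMEM16A activation or potentiation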
Target sequence (Q8BHY3 whole entry, looked up): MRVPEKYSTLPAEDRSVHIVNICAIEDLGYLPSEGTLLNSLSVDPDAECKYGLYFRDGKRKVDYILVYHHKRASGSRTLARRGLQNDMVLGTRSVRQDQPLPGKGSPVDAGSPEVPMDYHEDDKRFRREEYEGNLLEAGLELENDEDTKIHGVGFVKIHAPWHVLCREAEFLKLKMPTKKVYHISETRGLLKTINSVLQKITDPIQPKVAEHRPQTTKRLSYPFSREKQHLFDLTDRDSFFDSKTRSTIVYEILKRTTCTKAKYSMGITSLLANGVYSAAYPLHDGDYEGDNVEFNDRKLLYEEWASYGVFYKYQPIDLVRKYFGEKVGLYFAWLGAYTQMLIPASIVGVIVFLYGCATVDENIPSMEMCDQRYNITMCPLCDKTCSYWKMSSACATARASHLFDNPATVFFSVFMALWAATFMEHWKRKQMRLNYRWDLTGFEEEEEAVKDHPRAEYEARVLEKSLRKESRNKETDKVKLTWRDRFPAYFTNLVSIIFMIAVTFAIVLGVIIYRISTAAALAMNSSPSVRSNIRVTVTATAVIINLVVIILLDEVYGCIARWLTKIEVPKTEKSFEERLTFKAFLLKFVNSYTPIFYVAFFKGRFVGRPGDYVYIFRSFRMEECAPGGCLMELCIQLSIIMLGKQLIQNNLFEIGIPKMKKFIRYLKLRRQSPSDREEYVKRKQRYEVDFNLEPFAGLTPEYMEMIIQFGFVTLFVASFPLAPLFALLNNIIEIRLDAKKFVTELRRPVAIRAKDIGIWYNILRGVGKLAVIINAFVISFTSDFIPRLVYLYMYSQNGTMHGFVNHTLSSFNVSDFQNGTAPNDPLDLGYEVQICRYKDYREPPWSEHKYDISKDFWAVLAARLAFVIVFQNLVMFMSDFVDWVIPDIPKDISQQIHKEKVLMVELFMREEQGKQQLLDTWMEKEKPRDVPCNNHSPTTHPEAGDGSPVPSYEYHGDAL
aSyn UTR inh: MLPCN primary screen, SNCA 5' untranslated region | AID 1813, 2009 | alpha-synuclein 5'UTR reporter, inhibitor activity | 0.82% of 300,000 active | inhibition, % (tested at 7.5 µM); in the data active = inhibition above about 60%;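 also: H4 neuroglioblastoma cells stably carrying SNCA 5'UTR luciferase fusion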
Jurkat NFkB inh: inhibitors of induced NF-kB luciferase reporter, primary screen, TCR NF-kB activation inhibitor project, cell-based, luminescence, uHTS; Jurkat, PMA/ionomycin-induced NF-kB luciferase reporter; 0.53% of 330,000 active; inhibition, % at 4 µM; in the data active = inhibition above about 50%
ANO1 block: TMEM16A chloride channel inhibitors, primary screen, cell-based, HTS. 1.2% of 310,000 active. HEK293 TMEM16A/YFP iodide influx fluorescence, ionomycin. normalized B-score (activity score, 25-100; higher = stronger inhibition) at 10 µM;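 active = ratio plate-corrected score three or more library SD toward inhibition, starting fluorescence score within five deviations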;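 also: score derived from kinetic fluorescence span divided by baseline fluorescence per well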
697 NFkB inh: inhibitors of PMA/ionomycin-induced NF-kB reporter, 697 cells, primary screen, B-cell NF-kB inhibitor project, cell-based, luminescence, uHTS | inhibition, % at 4 µM | 697 B-cell NF-kB luciferase reporter, 16 h | 0.33% of 330,000 active; in the data active = inhibition above about 35%
KLF5 inh: KLF5 expression inhibitors, primary screen, DLD-1 cells, luminescence; DLD-1 KLF5 promoter-luciferase reporter; inhibition, % at 5 µM; 0.23% of 290,000 active; AID 1700, 2009;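 active = inhibition above a per-plate limit of that plate's mean compound inhibition plus 3 SD, cut at about 60% in these data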;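 also: higher means less KLF5 promoter-driven luciferase light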
Large screens that a line does not name were inactive; ! = a repeat was not active. Sampled rows, rich in hits. Any-hit rate of the full collection: about 2.5%.

CCOC(=O)C1=C(COC(=O)CCCOc2ccccc2)NC(=O)NC1C (stereo unspecified)	none (no result: aSyn UTR inh, ANO1 block, KLF5 inh)
Cc1ccc(N2CCN(S(=O)(=O)c3ccc(F)c(C)c3)CC2)c(C)c1	ANO1 activ -11
CCOC(=O)C1CCCN(S(=O)(=O)c2ccc(C)cc2)C1 (stereo unspecified)	none
CC(C)(Oc1ccc(Cl)cc1)C(=O)OCC(=O)NCCc1ccccc1	none
Cc1nn(Cc2ccc(Cl)c(Cl)c2)c(C)c1NC(=O)c1cc(-c2ccc3c(c2)OCO3)on1	aSyn UTR inh 66
CC(/C=N/NC(=O)c1n[nH]c2c1CCC2)=C\c1ccccc1	none
Cc1c(C(=O)N2CCOCC2)sc(NC(=O)C(C)C)c1C#N	none
CCCn1nnc(NC(=O)COc2ccc(Cl)cc2)n1	none
Fc1ccc(-n2nnc(-c3cccnc3)n2)cc1	none
CC(C)(C)c1nc2cc(Cl)c([N+](=O)[O-])cc2o1	ANO1 block 100
CCOC(=O)c1[nH]c2c(c1C)C(=O)CC(c1ccc(OCC)c(OC)c1)C2 (stereo unspecified)	none
O=C1/C(=C/c2ccc(F)cc2)CCC1C1CCCC1 (stereo unspecified)	none
c1ccc(Cc2cc[n+](Cc3ccccn3)cc2)cc1	none
COc1ccc(C(=O)N2CCC3(CC2)NCCc2[nH]cnc23)cc1OC	none
CCN(CC)C(=O)c1cccc(NC(=O)CC23CC4CC(CC(C4)C2)C3)c1	none
COc1ccccc1/C=C/CN1CCC(n2nccc2NC(=O)C2CC2)CC1	none
COCCCn1c(=S)[nH]c2ccc(N3CCOCC3)cc2c1=O	none (no result: KLF5 inh)
Cn1c(NN)nc2sc3c(c2c1=O)CC(C)(C)OC3	none
COCC(=O)Nc1cc(Cl)ccc1C	none
COc1cc(OC)c(NS(=O)(=O)c2cccc(C(=O)OCC(=O)NCC3CCCO3)c2)cc1Cl (stereo unspecified)	ANO1 activ -7.8
Oc1cc2c(cc1O)C1c3ccc(O)c(O)c3OCC1(O)C2 (stereo unspecified)	ANO1 activ -12 (no result: aSyn UTR inh)
COc1ccc(CCN2CC(C(=O)Nc3nccs3)CC2=O)cc1OC (stereo unspecified)	none (no result: aSyn UTR inh, ANO1 block, KLF5 inh)
O=C(NCc1ccco1)c1sc(=S)n2c1[nH]c(=O)c1ccccc12	ANO1 block 100
N#CC(C(=O)C12CC3CC(CC(C3)C1)C2)c1nc2ccccc2[nH]1 (stereo unspecified)	ANO1 activ -9.5
COCCOC(=O)c1c(C)oc2ccc(O)c(CN3CCC(C)CC3)c12 (tested in a mixture with another compound)	none (no result: aSyn UTR inh, Jurkat NFkB inh, ANO1 block, 697 NFkB inh, KLF5 inh)
COc1ccc(CNC(=O)c2cc(C)nc3ccccc23)cc1OC	ANO1 activ -5.6
Cc1cc(C(=O)N/N=C\c2cc(C(C)(C)C)ccc2O)n[nH]1	aSyn UTR inh 75
Cc1ccccc1-c1nc2ccc(Cl)cc2c(=O)n1O	none
Cc1cc(C)n(CCC(=O)N/N=C/c2c(O)ccc3ccccc23)n1	aSyn UTR inh 73
CCC1CCCCN1S(=O)(=O)c1ccc(S(=O)(=O)N(Cc2cccs2)C2CC2)cc1 (stereo unspecified)	ANO1 activ -16
CC(=O)Nc1nc(C2COc3ccccc3O2)cs1 (stereo unspecified)	none
O=C(c1ccc(Cl)cc1)N1CCCCC(Sc2nnc(-c3ccc4c(c3)OCO4)o2)C1=O (stereo unspecified)	aSyn UTR inh 92
O=C(COc1ccc(Cl)cc1)Nc1nc(-c2cccs2)cs1	ANO1 block 100
CC1CC(C)(C)N(C(=O)CSc2ccc(-c3ccc(F)cc3)nn2)c2ccccc21 (stereo unspecified)	ANO1 block 100
COc1cccc(C(=O)NNC2=C(C(=O)C(F)(F)F)CCC2)c1	none
NCCOc1ccc(C23CC4CC(CC(C4)C2)C3)cc1	aSyn UTR inh 81
Cc1cc(NC(=O)COC(=O)[C@H](Cc2ccccc2)NC(=O)c2ccco2)no1	none (no result: aSyn UTR inh, Jurkat NFkB inh, ANO1 block, 697 NFkB inh, KLF5 inh)
O=C(CC(Nc1cccc(Cl)c1Cl)C(=O)O)c1ccccc1 (stereo unspecified)	none
O=C(Nc1ccnn1C1CCN(Cc2cc(Cl)ccc2O)CC1)c1cccnc1	none
O=C(Nc1nnc(SCc2ccc(F)cc2)s1)c1ccccn1	aSyn UTR inh 63 (no result: ANO1 block)
COc1ccc(C(=O)COC(=O)CNC(=O)c2ccc(Cl)cc2Cl)c(OC)c1	none (no result: KLF5 inh)
Cc1ccc(S(=O)(=O)N2CCCN(c3nc4cc(C)ccc4cc3C#N)CC2)cc1	ANO1 activ -14
O=C(Oc1ccc2cc(Br)ccc2c1)N1CCCCCC1	ANO1 block 100 (no result: ANO1 activ)
CCC(C(=O)N/N=C(\C)c1cccnc1)c1ccccc1 (stereo unspecified)	none
O=C(O)CCCc1ccc2c(c1)CCc1ccccc1-2	aSyn UTR inh 109 (no result: KLF5 inh)
O=C(COc1ccc(Cl)cc1Cl)NC(=S)Nc1ccccc1C(=O)O	ANO1 block 25 (no result: ANO1 activ)
Cc1ccc2nc(NC(=O)CSCC(=O)OCC(=O)c3ccccc3)sc2c1	aSyn UTR inh 62 (no result: Jurkat NFkB inh, 697 NFkB inh)
O=C(Nc1ccc(N2CCCC2)cc1)c1cc([N+](=O)[O-])ccc1N1CCOCC1	none
COc1cccc(NC(=O)Cn2c3ccccc3c3nc4n(c(=O)c32)CCCS4)c1	ANO1 activ -52
Cc1ccc(SC/C(O)=C(\C#N)c2nc3ccccc3s2)cc1	ANO1 block 25
COC(=O)[C@@]1(Cc2ccc(F)cc2)[C@H]2c3cc(C(=O)N4CCCC4)n(CCCNc4ncc(C(F)(F)F)cc4Cl)c3C[C@H]2CN1C(=O)c1ccccc1	none
Cc1ccc(S(=O)(=O)N2CCN(c3ncnc4scc(-c5ccccc5)c34)CC2)cc1	ANO1 activ -31 (no result: aSyn UTR inh, ANO1 block, KLF5 inh)
COc1cccc(/C=N/Nc2snc(SC)c2C#N)c1O	ANO1 block 100
CC(=O)N1CCN(C(=O)c2cc(S(=O)(=O)N(C)Cc3ccccc3)ccc2Cl)CC1	none (no result: aSyn UTR inh, ANO1 block, KLF5 inh)
O=C(NNC1=C(C(=O)C(F)(F)F)CCC1)c1ccccc1Cl	ANO1 activ -19
Cc1n[nH]c(C)c1S(=O)(=O)N1CCCC(C(=O)O)C1 (stereo unspecified)	none (no result: aSyn UTR inh, ANO1 block, KLF5 inh)
Cc1c(N=Cc2nc3ccccc3[nH]2)c(=O)n(-c2ccccc2)n1C	ANO1 activ -13
Cc1ccccc1Cn1c(O)c(N=NC(=S)Nc2ccccc2F)c2ccccc21	aSyn UTR inh 73
O=C(Nc1ccccc1C(=O)O)c1ccc(NC(=O)C2CCCCC2)cc1	none
CCc1ccc(C(=O)CSc2nc3ccccc3c(=O)[nH]2)cc1	none
Clc1ccc(-c2nnc(NC3=NCCCCC3)o2)cc1	aSyn UTR inh 75
CCCOc1ccc(-c2c(C(=O)N/N=C/c3ccncc3)nnn2-c2nonc2N)cc1	ANO1 activ -6.8
N#Cc1ccc(COC(=O)c2cnc(Cl)c(Cl)c2)cc1	none
O=C(NCC(c1cccs1)N1CCOCC1)c1ccccc1NS(=O)(=O)c1ccc(Cl)c([N+](=O)[O-])c1 (stereo unspecified)	ANO1 block 25
COc1cccc(Nc2ncnc3ccccc23)c1	none
O=C(O)CNS(=O)(=O)c1ccc(Br)s1	none
Cc1c(N=Cc2nc3ccccc3n2C)c(=O)n(-c2ccccc2)n1C	none
C/C(N)=C(/C#N)C(=O)CSc1nc(-c2ccccc2)c(-c2ccccc2)o1	none

High-throughput results as filed in PubChem.
